Screens (PubChem)
Only some compounds are listed: those with a hit (about 3.8% of all), similar ones and a draw of the others.
GLS inhibitor – blocks human kidney-isoform glutaminase activity. GLS enzymatic activity, qHTS titration. O94925. 0.21% of 410,000 active. AID 624170. Potency, µM (titrated, usually from 45.5 µM), usual class: inhibitors
Target sequence (O94925 whole entry, looked up, canonical isoform): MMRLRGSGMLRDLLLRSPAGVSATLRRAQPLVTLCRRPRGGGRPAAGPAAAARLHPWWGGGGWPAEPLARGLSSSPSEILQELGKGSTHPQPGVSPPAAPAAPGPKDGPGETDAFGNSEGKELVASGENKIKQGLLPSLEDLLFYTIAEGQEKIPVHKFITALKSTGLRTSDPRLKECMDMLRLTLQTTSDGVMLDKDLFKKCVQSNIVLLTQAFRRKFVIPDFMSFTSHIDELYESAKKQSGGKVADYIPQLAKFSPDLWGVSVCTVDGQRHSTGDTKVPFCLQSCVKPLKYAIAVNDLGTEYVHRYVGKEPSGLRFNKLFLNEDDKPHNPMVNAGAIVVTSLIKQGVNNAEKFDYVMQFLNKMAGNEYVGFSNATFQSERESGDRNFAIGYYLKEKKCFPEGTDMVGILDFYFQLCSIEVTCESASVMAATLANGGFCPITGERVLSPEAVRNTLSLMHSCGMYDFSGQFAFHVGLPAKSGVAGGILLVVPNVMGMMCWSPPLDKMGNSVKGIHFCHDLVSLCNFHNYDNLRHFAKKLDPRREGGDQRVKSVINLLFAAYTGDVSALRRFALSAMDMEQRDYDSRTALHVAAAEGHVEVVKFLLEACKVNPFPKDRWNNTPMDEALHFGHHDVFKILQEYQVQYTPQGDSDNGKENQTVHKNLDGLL
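Human kidney-isoform GLS in 45 mM KH2PO4 pH 8.2, 0.02% Tween-20, with compound, started with 1mM L-Glutamine (added stock). Glutamate oxidase/HRP/Amplex red coupled fluorescence read at start and after 30 min at RT.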
VDR inh – blocks the human vitamin D receptor; Potency, µM, usual class: inhibitors; AID 504847; VDR-SRC2-3 peptide fluorescence polarization, 2 h; 0.93% of 400,000 active; P11473
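Reagent solutions, kept cold and dark, are dispensed first; compounds are then pinned in at 23 nl, plates briefly spun, and incubated 2 h at ambient temperature. Inhibition of VDR–SRC2-3 peptide binding is read by fluorescence polarization.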
rTrxR1 inhibitor – blocks rat thioredoxin reductase 1; O89049; recombinant rTrxR1, NADPH fluorescence consumption, selenite substrate; Potency, µM (titrated, usually from 114 µM), usual class: inhibitors; 1% of 390,000 active; AID 588453; also: nearly all actives have a fitted effect of over 65% in size
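Rat TrxR1 (90 nM in the dispensed reagent) was pre-reduced with 400 uM NADPH for 5 min at room temperature, then incubated with compound for 15 min. After 400 uM selenite was added, NADPH fluorescence (Ex 340/Em 450 nm) was followed for 8 min.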
GCN5L2 inh – GCN5L2 (KAT2A) acetyltransferase inhibition; Potency, µM (doses to about 58.9 µM), usual class: inhibitors; Q92830; 0.21% of 390,000 active; AID 504327; GCN5L2 HAT assay, ThioGlo1 CoA-SH fluorescence
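Compounds, pin-transferred from DMSO stocks, meet 20nM GCN5L2 for 15 min before the reaction begins with H3(1-25) peptide (75uM) and acetyl-CoA (70uM). Thiol-reactive ThioGlo1 reports CoA release over 20 min at room temperature.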
TrxR1 substrate – is turned over as a substrate by rat TrxR1; purified TrxR1 substrate turnover, NADPH consumption readout; Potency, µM (titrated, usually from 114 µM); 0.01% of 390,000 active; O89049; also: nearly all actives have a fitted effect of over 50% in size
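Rat TrxR1, dispensed at 90 nM, was prereduced with 400 uM NADPH (final) for 5 min at ~22 deg C, then incubated with compound 15 min before 400 uM selenite. A first-read NADPH fluorescence drop versus no-compound background flagged substrates.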
Sfp inh – inhibitors of Bacillus subtilis Sfp phosphopantetheinyl transferase. Q9F4F7. Biochemical Sfp PPTase activity, qHTS. Potency, µM, most hits filed as inhibitors. 3.5% of 310,000 active;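 also: the enzyme is Sfp with the accession as filed and its product quenches rhodamine fluorescence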
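With Hepes-Na pH 7.6 buffer containing 10 mM MgCl2, Sfp (15 nM) modified BHQ-2-YbbR (12.5 uM) using rhodamine-CoA (5 uM). Two reads 30 minutes apart at 525/598 nm yielded each well's rate.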
Of the large screens only hits and unclear results are named; the others gave an inactive call; ! = not active in a repeat. Calls follow the shape of the dose curve; as a rule, active = well fitted curve in the direction sought with a large enough effect; inconclusive = small, poorly fitted or top-dose-only effect, or another doubt; inactive = no such curve, though single readings can be large; an effect the other way counts as inactive or inconclusive.

CC(C)(C)[Si](C)(C)c1c2c(nc3ccc(OCc4ccccc4)cc13)-c1cccc(=O)n1C2	Sfp inh 56µM (no result: GLS inhibitor, VDR inh, rTrxR1 inhibitor, GCN5L2 inh, TrxR1 substrate)
CCCOc1ccc2c3c(c(=O)oc2c1OCCC)CCCC3	none
O=C(CCCC(=O)NC1CCCC1)NC1CCCC1	none
COc1cccc(CNc2ccc3[nH]c(=O)[nH]c3c2)c1OCc1ccccc1	GLS inhibitor 16µM
Nc1c(C(=O)Nc2ccc(Br)cc2)sc2nc(-c3ccco3)ccc12	Sfp inh 10µM
CCn1c(SCc2nc3ccccc3c(=O)[nH]2)nc2ccccc2c1=O	none
CCOC(=O)c1c(NC(=O)c2ccc(Br)o2)sc(C)c1CC	Sfp inh inconclusive
O=C(NC1CCCC1)C(c1ccncc1)N(C(=O)c1csnn1)C1CCCC1 (stereo not drawn)	Sfp inh 56.2µM
O=C1Nc2ccccc2/C1=C/c1ccccc1Cl	VDR inh inconclusive
Cc1ccc(/C=N/NC(=O)c2cc(-c3ccccc3)nc3ccccc23)o1	Sfp inh 50.1µM
COc1ccc(-n2c(Cn3nnc4ccccc43)nnc2SCC(=O)O)cc1	none
Cc1cc(C)cc(C(=O)NCC(=O)OCc2cc([N+](=O)[O-])cc3c2OCOC3)c1	none
O=C1CSC(=S)N1/N=C/c1cc(Br)c(O)c(Br)c1	GLS inhibitor inconclusive, VDR inh inconclusive, rTrxR1 inhibitor 79µM, Sfp inh inconclusive
COc1ccc(-c2nc3c(c(SCC(=O)N(C)c4ccccc4)n2)Cc2cc(C)ccc2O3)cc1	none (no result: Sfp inh)
COCCN1C(=O)c2oc3ccccc3c(=O)c2C1c1ccc(C(=O)OC)cc1 (stereo not drawn)	none
CC(=O)Oc1ccccc1C(=O)C=Cc1cccc([N+](=O)[O-])c1	VDR inh 22µM, rTrxR1 inhibitor 25µM (no result: GCN5L2 inh, Sfp inh)
COCCNC(=O)c1cnn2c1NC(c1ccco1)CC2C(F)(F)F (stereo not drawn)	none
O=c1oc(-c2ccc(O)c(O)c2)cc2cccc(O)c12	GLS inhibitor inconclusive (no result: Sfp inh)
COCCCN1C(=O)/C(=C/c2ccc(CNS(=O)(=O)c3ccccc3)o2)C(C(=O)OC)=C1C	Sfp inh 14.1µM
C=CCn1c(SC(F)F)nc2scc(-c3ccco3)c2c1=O	VDR inh inconclusive, Sfp inh inconclusive
O=C1CNC(=S)N1CCc1ccc(O)c(O)c1	rTrxR1 inhibitor inconclusive, Sfp inh 45µM
COc1ccc(-c2nnc3n2-c2ccccc2SC3)cc1OC	Sfp inh 79µM
CCC(=O)N1c2ccccc2C(C)(c2ccccc2)CC1(C)C (stereo not drawn)	none (no result: Sfp inh)
CCNc1ccc2noc3c2c1C(=O)c1ccccc1-3	none
Cc1ccc(/C=C2/NC(=O)N(Cc3ccccc3F)C2=O)o1	VDR inh 79µM, rTrxR1 inhibitor inconclusive, Sfp inh 14µM
CSc1nnc(N2C(=O)C(O)=C(C(=O)c3ccco3)C2c2ccccc2)s1 (stereo not drawn)	VDR inh inconclusive, rTrxR1 inhibitor inconclusive
COc1cc(O)c(C=NN2C(=O)CSC2=S)c(OC)c1	none (no result: VDR inh, rTrxR1 inhibitor, GCN5L2 inh, TrxR1 substrate, Sfp inh)
CC(=O)OCCCNc1cc(Sc2nc3ccccc3s2)c2nonc2c1[N+](=O)[O-]	GLS inhibitor inconclusive, VDR inh inconclusive, rTrxR1 inhibitor 0.316µM, Sfp inh 2.51µM
COC(=O)c1sc(=S)n(-c2cccc(Cl)c2)c1N	VDR inh inconclusive, Sfp inh 32µM
CCN(CC)CCCNC(=S)N(Cc1ccco1)Cc1cc2cc3c(cc2[nH]c1=O)OCCO3	Sfp inh 79.4µM (no result: GLS inhibitor, VDR inh, rTrxR1 inhibitor, TrxR1 substrate)
CC(=O)c1ccc(OCc2cc(C(=O)N(C)Cc3ccccn3)no2)cc1	rTrxR1 inhibitor 50µM, GCN5L2 inh inconclusive
NNC(=O)c1sc(-c2ccc(Cl)cc2)cc1N	none
NNC(=O)c1cc(O)c(O)c(O)c1	Sfp inh 31.6µM
CC1CCc2c(sc(/N=C/N(C)C)c2C#N)C1 (stereo not drawn)	none
COc1ccc(N(Cc2ccccc2)C(=O)c2nc(SC)ncc2Cl)cc1	none (no result: Sfp inh)
COc1cc(-c2nc3c4ccccc4nc(=S)n3[nH]2)cc(OC)c1OC	rTrxR1 inhibitor inconclusive
Cc1cccc(CN2CCN(CC(=O)N3CCCC3)C2=O)c1	none
O=C(O)c1cc(S(=O)(=O)Nc2ccc3oc(=O)sc3c2)ccc1O	VDR inh 79µM, Sfp inh 40µM
COC(=O)c1c(NC(C)=O)sc(C(=O)Nc2ccccc2)c1C	none
CCCCCCCCCCCCCCCCn1cc[n+](CC(C)=O)c1	GLS inhibitor inconclusive, Sfp inh 35.5µM
O=C(O)COc1ccccc1/C=C1\SC(=S)N(c2cccnc2)C1=O	none
CCCC(=O)Nc1nnc(S(=O)(=O)N(C)Cc2ccco2)s1	GLS inhibitor inconclusive, VDR inh inconclusive, rTrxR1 inhibitor 40µM, Sfp inh 45µM
Cc1c(C(=O)O)oc2ccc3c(c12)C(O)CC(C)(C)O3 (stereo not drawn)	none
